Consider 39 compounds from PubChem BioAssay (EPA / NIEHS).

Where “and” joins values, the source holds several entries; their conditions need not be identical. Equal entries are not always repeated. The source holds several records for some structures; these can differ, active in one and inactive in another. Calls of active or inactive are those of the source. Rule for the calls: active = hit-call score of the fitted dose curve at least 0.9, where 1 is the maximum; inactive = score below 0.9.

Read-out in this assay: Ezrin (EZR), EZR (gene 7430)
As to the kind of experiment: LTEA_HepaRG_EZR: Life Technologies and Expression Analysis (LTEA) Assay for Ezrin (EZR) using HepaRG (AID 2283491). Conditions: mRNA level, 48 h; actives raise or lower the signal. Here is the method:
It is a marker of Cellular remodeling.Data from the assay component LTEA_HepaRG_EZR was analyzed into 1 endpoint. This assay endpoint, LTEA_HepaRG_EZR, was analyzed with bidirectional fitting relative to DMSO as the negative control and baseline of activity. Using a type of inducible reporter, measures of mRNA induction for gain or loss-of-signal activity can be used to understand regulation of transcription factor activity. To generalize the intended target to other relatable targets, this assay endpoint is annotated to the membrane protein intended target family, where the subfamily is Cellular remodeling.
A total of 1060 chemcials from the ToxCast library were tested in eight-point concentration-response experiments. Cell culture and cytotoxicity assays were conducted at Thermo Fisher Scientific's Custom Services facility (Madison, WI). A single lot of human HepaRG cells (Thermo Fisher Scientific, Frederick, MD) was used for the cell culture experiments. 96-well format collagen type I coated plates of human HepaRG cells were prepared using established methods. Briefly, cryopreserved HepaRG cells were thawed, plated at a density of approximately 100,000 cells/well in HepaRG Thaw, Plate, and General Purpose media (HPRG770, Thermo Fisher Scientific), and incubated for 48 hours. 0.5% DMSO was selected as vehicle control to balance the requisite need of DMSO in HepaRG cultures to maintain differentiation (for example, baseline metabolism, proportions of hepatocytes vs. cholangiocytes), while enabling further hepatic receptor pathway activation (for example, PXR and CAR) in response to chemical exposure. 48 hours after plating, the culture medium was replaced with HepaRG Serum-Free Incudtion Media. Cells were exposed to each test chemical in duplicate and maintained in CO2 incubators for another 48 hours. Chemical plates were thawed to room temperature and 200x concentrations of treatment groups were prepared. 8-point conentration-reponse curves were made with the highest exposure at 100 uM, followed by half-log dilutions, all in 0.5% DMSO. Each test plate contained variouse controls, induction positive controls (1mM phenobarbital), cytotoxicity positive controls ([…] aflatoxin B1), vehicle controls (0.5% DMSO), and total lysis controls (0.5% DMSO). Cell morphology images were taken using an Essen IncuCyte FLR automated microscope, with six 96-well plates imaged in about 24 minutes. Images were captured and exported and JPEG files. Spent culture media was transfered to black-well plates for the LDH assay, and remaining media was sorted at -80 C for later use. Cells were treated with RLT buffer and frozen until shipped for gene expression analysis. Total RNA was isolated from the cell suspension in 75 uL of Buffer RLT (Qiagen, Germantown, MD 20874) by Quintiles/Expression Analysis (Durham, NC) using a custom isolation procedure. Total RNA from each plate well was transferred to a preamplification plate. Fluidigm's 96.96 Dynamic ArrayTM (Fluidigm, Amsterdam, the Netherlands) technology was used for gene expression analyses by quantitative reverse transcription polymerase chain reaction (qRT-PCR, performed by Quintiles/Expression Analysis, Durham, NC)89. Standard TaqManTM Assays (Applied Biosystems/ThermoFisher Scientific, Foster City, CA) were used to assess the expression of 93 genes selected based on their selectivity and sensitivity to important hepatic receptors known to be modulated by environmental chemicals; importance in human hepatocyte functionality; and hepatotoxicity. Three "housekeeping" endogenous control genes were also included and used for normalization: actin beta (ACTB), Glyceraldehyde 3 phosphate dehydrogenase (GAPDH) and RNA Polymerase II Subunit A (POLR2A). qRT-PCR was conducted according to the manufacturer's protocol.
Take `CC(C)Oc1cc(-n2nc(C(C)(C)C)oc2=O)c(Cl)cc1Cl`: the compound was called inactive.

As to `COP(N)(=O)SC` (stereo not given), the compound was called inactive.

As to `CCCC1COC(Cn2cncn2)(c2ccc(Cl)cc2Cl)O1` (stereo not given), the compound was called inactive.

For the compound `COc1nc(NC(C)C)nc(NC(C)C)n1`, the call was inactive.

Turning to `CC1=C(C(=O)Nc2ccccc2)SCCO1`, the outcome was inactive.

Take `Cc1ccc(-c2c(Cl)nc(C#N)n2S(=O)(=O)N(C)C)cc1`: the compound was classed as inactive.

Take `COP(=S)(OC)Oc1nc(Cl)c(Cl)cc1Cl`: the result was inactive.

In the case of `CON(C)C(=O)Nc1ccc(Cl)c(Cl)c1`, the compound was classed as inactive.

Consider `COc1cnc(OC)n2nc(NS(=O)(=O)c3c(OCC(F)F)cccc3C(F)(F)F)nc12`, for which the compound was classed as inactive.

With `N#Cc1nn(-c2c(Cl)cc(C(F)(F)F)cc2Cl)c(N)c1S(=O)C(F)(F)F` (stereo not given), the AC50 is 29.3 µM (active).

As for `Oc1ccccc1-c1ccccc1`, the result was inactive.

On to `C=CCC1=C(C)C(OC(=O)C2C(C=C(C)C)C2(C)C)CC1=O` (stereo not given), for which the compound was called inactive.

With `Cc1c(F)c(F)c(COC(=O)C2C(/C=C(\Cl)C(F)(F)F)C2(C)C)c(F)c1F` (stereo not given), the call was inactive.

Turning to `Cc1cc(Cl)ccc1OCC(=O)O`, the compound was classed as inactive.

For `C#CCOS(=O)OC1CCCCC1Oc1ccc(C(C)(C)C)cc1` (stereo not given), the call was inactive.

In the case of `C=CC1(C)OC(=O)N(c2cc(Cl)cc(Cl)c2)C1=O` (stereo not given), the outcome was inactive.

As to `COC(=O)N(OC)c1ccccc1COc1ccn(-c2ccc(Cl)cc2)n1`, the call was inactive.

For `CCCN(CCC)c1c([N+](=O)[O-])cc(S(N)(=O)=O)cc1[N+](=O)[O-]`, the outcome was inactive; the AC50 was 95.9 µM (active) and 78 µM (active).

As for `CO/C=C(/C(=O)OC)c1ccccc1Oc1cc(Oc2ccccc2C#N)ncn1`, the compound was called inactive.

On to `COC(=O)C(C)Oc1ccc(Oc2ccc(Cl)cc2Cl)cc1` (stereo not given), for which the outcome was inactive.

`CCOc1cc(Oc2ccc(C(F)(F)F)cc2Cl)ccc1[N+](=O)[O-]`: the compound was called inactive.

Regarding `CC(C)C1(C)N=C(c2nc3ccccc3cc2C(=O)O)NC1=O` (stereo not given), the outcome was inactive.

Take `CCOC(=O)CC(SP(=S)(OC)OC)C(=O)OCC` (stereo not given): the call was inactive.

For the compound `COc1ccc(C(c2ccc(OC)cc2)C(Cl)(Cl)Cl)cc1`, the concentration at half-maximal activity (AC50) was 79.8 µM (active).

On to `Fc1ccc(Oc2ccnc3cc(Cl)cc(Cl)c23)cc1`, for which the call was inactive.

Consider `CCc1nn(C)c(C(=O)NCc2ccc(C(C)(C)C)cc2)c1Cl`, for which the call was inactive.

Regarding `CNC(=S)S`, the compound was called inactive.

`COC(=O)C=C(C)OP(=O)(OC)OC`: the result was inactive.

On to `O=C(Nc1ccccc1)Nc1ccnc(Cl)c1`, for which the half-maximal activity concentration (AC50) is 79.5 µM (active).

With `CC1COC(Cn2cncn2)(c2ccc(Oc3ccc(Cl)cc3)cc2Cl)O1` (stereo not given), the half-maximal activity concentration (AC50) was 0.479 µM (active).

Take `CC(Oc1ccc(Cl)cc1Cl)C(=O)O` (stereo not given): the outcome was inactive.

Turning to `CCNc1nc(Cl)nc(NC(C)C)n1`, the compound was called inactive.

On to `O=C(O)COc1nc(Cl)c(Cl)cc1Cl`, for which the call was inactive.

On to `CCNc1nc(Cl)nc(NCC)n1`, for which the outcome was inactive.

Regarding `CCCCC(CC)COC(=O)c1ccccc1C(=O)OCC(CC)CCCC` (stereo not given), the call was inactive.

Turning to `CCOC(=O)C(Cl)Cc1cc(-n2nc(C)n(C(F)F)c2=O)c(F)cc1Cl` (stereo not given), the compound was classed as inactive.

As for `CCCCOC(=O)c1ccccc1C(=O)OCCCC`, the compound was classed as inactive.

For the compound `COC(=O)c1ccccc1C(=O)OC`, the call was inactive.

Regarding `C=CCC1=C(C)[C@@H](OC(=O)[C@@H]2[C@@H](C=C(C)C)C2(C)C)CC1=O`, the result was inactive.

One may read the AC50 as the midpoint of the concentration-response curve, whichever way the signal moves.
